The full ranking holds about 33,000 sequences; the median of “e-score” is about -0.05, and the highest 2% start at about 0.38. Only a selection was taken, and the highest values are over-represented in it overall.

This note sets out measurements from paper PMC10668032, “Altered binding affinity of SIX1-Q177R correlates with enhanced WNT5A and WNT pathway effector expression in Wilms tumor”.

The target of the assay is T1, SIX1-Q177R homeodomain (human, UniProt Q15475 108-198, Q177R).
T1 sequence: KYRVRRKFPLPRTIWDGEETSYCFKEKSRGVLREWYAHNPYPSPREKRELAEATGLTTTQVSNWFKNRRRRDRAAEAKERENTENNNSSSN
As to the kind of experiment: universal protein binding microarray; Universal all-10-mer PBM (8x60K, AMADID 030236), 300 nM GST-tagged protein, Alexa Fluor 488 anti-GST; buffer, salt, pH and temperature not stated (as in Berger); high values mean tight binding. To be noted: protein: ivt; tags: N-terminal GST; dsDNA, one strand shown. Summed up:
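GST-tagged homeodomains were made by in vitro transcription/translation and quantified by anti-GST western blot against a recombinant GST standard curve. They were applied in duplicate at 300 nM final concentration to universal 'all 10-mer' protein binding microarrays (8×60K format). Binding was quantified as 8-mer E-scores with the Universal PBM Analysis Suite.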
Turning to ACGGTGCA, the binding signal turned out to be 0.2931 ± 0.00041 E-score.

With CACGCTAC, the binding signal was 0.242 ± 0.0124 E-score.

As to ATTTACAC, the binding signal stood at 0.451 ± 0.0245 E-score.

As to CGGATAAC, the binding signal amounted to 0.213 ± 0.00738 E-score.

For ACAGCACC, the binding signal was determined as 0.1838 ± 0.000898 E-score.

GTGTGTTA: the binding signal stood at 0.298 ± 0.00829 E-score.

On to ACCCCCAC, for which the binding signal was 0.282 ± 0.0258 E-score.

As for CAGACACC, the binding signal turned out to be 0.456 ± 0.0151 E-score.

As to CAACACCA, the binding signal was determined as 0.4741 ± 0.00414 E-score.

AGCACCCG: the binding signal was 0.262 ± 0.00343 E-score.

As for AACACACG, the binding signal was found to be 0.231 ± 0.0156 E-score.

In the case of ACCGGAGG, the binding signal came out at 0.183 ± 0.0608 E-score.

Regarding ACCCAAGT, the binding signal amounted to 0.157 ± 0.00998 E-score.

As for ACCACACC, the binding signal worked out at 0.407 ± 0.0186 E-score.

Consider GCCCACCC, for which the binding signal amounted to 0.229 ± 0.0369 E-score.

On to AGGTACAC, for which the binding signal came to 0.452 ± 0.00159 E-score.

CACGGCCC: the binding signal came out at 0.215 ± 0.0365 E-score.

As for CGGTGCGC, the binding signal turned out to be 0.221 ± 0.0195 E-score.

On to TACACCTA, for which the binding signal stood at 0.47 ± 0.00841 E-score.

For AATCTGGT, the binding signal stood at 0.159 ± 0.0527 E-score.

Take ATGGATAC: the binding signal came out at 0.278 ± 0.0318 E-score.

As to ACTGGGCG, the binding signal turned out to be 0.192 ± 0.0152 E-score.

On to CCCCCCCC, for which the binding signal stood at 0.188 ± 0.0377 E-score.

In the case of AAACACGC, the binding signal is 0.336 ± 0.0161 E-score.

In the case of GACACTCA, the binding signal turned out to be 0.422 ± 0.00429 E-score.

Turning to CACGCTGC, the binding signal was 0.293 ± 0.00561 E-score.

With ATTACACG, the binding signal amounted to 0.435 ± 0.0178 E-score.

As to CCACACGC, the binding signal stood at 0.282 ± 0.0206 E-score.

In the case of GCACCCAA, the binding signal was determined as 0.154 ± 0.0464 E-score.

On to ACCCCGGA, for which the binding signal amounted to 0.299 ± 0.00931 E-score.

As to GCACCCGC, the binding signal was 0.227 ± 0.0318 E-score.

AAAACACC: the binding signal came to 0.437 ± 0.0129 E-score.

For ACGGGATC, the binding signal was 0.197 ± 0.0102 E-score.

On to GGAGTCGA, for which the binding signal is 0.227 ± 0.0424 E-score.

Take CCGTGTCA: the binding signal came out at 0.465 ± 0.00781 E-score.

As to CTAGTGTA, the binding signal stood at 0.391 ± 0.0289 E-score.

For the sequence CACACGTA, the binding signal was determined as 0.262 ± 0.0227 E-score.

Turning to AGCACACC, the binding signal amounted to 0.38 ± 0.026 E-score.

For the sequence ACTCCGGA, the binding signal was 0.204 ± 0.0189 E-score.

Take ACACCTCA: the binding signal was determined as 0.452 ± 0.0073 E-score.

ACTGATAC: the binding signal was 0.295 ± 0.00533 E-score.

Consider GACTCCGA, for which the binding signal is 0.198 ± 0.0344 E-score.

Regarding TAGCGACA, the binding signal was determined as 0.172 ± 0.00519 E-score.

ACCCTTAC: the binding signal was 0.158 ± 0.0125 E-score.

In the case of ACCCCCGT, the binding signal worked out at 0.273 ± 0.0189 E-score.

On to GTGTCAAA, for which the binding signal came to 0.4527 ± 0.00139 E-score.

Turning to GGATACCA, the binding signal came to 0.327 ± 0.00751 E-score.

ACTTAGGG: the binding signal worked out at 0.181 ± 0.0198 E-score.

Regarding CGCATTGC, the binding signal is 0.166 ± 0.0234 E-score.

On to GGGTCACA, for which the binding signal worked out at 0.202 ± 0.0391 E-score.

As to ACGGGGGA, the binding signal came to 0.208 ± 0.00871 E-score.

Take CTGTGTTC: the binding signal is 0.175 ± 0.0413 E-score.

For CTGAGGTA, the binding signal was found to be 0.185 ± 0.0187 E-score.

In the case of CACCTGGC, the binding signal amounted to 0.152 ± 0.00727 E-score.

As for GTAGTGTA, the binding signal worked out at 0.427 ± 0.00906 E-score.

Take AAGTGTGT: the binding signal came to 0.215 ± 0.00375 E-score.

For ATGACACA, the binding signal was 0.275 ± 0.0196 E-score.

Consider ACCCCTGC, for which the binding signal amounted to 0.235 ± 0.0269 E-score.

AAAGGTGT: the binding signal is 0.452 ± 0.0138 E-score.

For the sequence ATCACCCC, the binding signal amounted to 0.204 ± 0.0194 E-score.

On to AATAACAC, for which the binding signal stood at 0.426 ± 0.0299 E-score.

For GACTCCCC, the binding signal came out at 0.161 ± 0.0189 E-score.

In the case of CCCTACTC, the binding signal turned out to be 0.19 ± 0.0302 E-score.

As to ACGAGCAC, the binding signal stood at 0.226 E-score.

With CACCGTCC, the binding signal is 0.276 ± 0.00535 E-score.

Consider AGTGTGGA, for which the binding signal was 0.162 ± 0.0186 E-score.

On to ACACCCTC, for which the binding signal was 0.4743 ± 0.00338 E-score.

Regarding CCCGTGTC, the binding signal came out at 0.458 ± 0.00911 E-score.

With ACAAGGGT, the binding signal is 0.21 ± 0.00286 E-score.

On to CACCGGGG, for which the binding signal was 0.256 ± 0.0427 E-score.

Consider GGCACCGA, for which the binding signal came to 0.175 ± 0.0275 E-score.

Consider GTGTGAGA, for which the binding signal turned out to be 0.291 ± 0.0156 E-score.

Consider AGGCGGGG, for which the binding signal came out at 0.159 ± 0.0183 E-score.

In the case of CAATACAC, the binding signal came out at 0.371 ± 0.0193 E-score.

Turning to GTGTAAAC, the binding signal was 0.445 ± 0.018 E-score.

For TGCACCCA, the binding signal is 0.153 ± 0.0378 E-score.

Take AGGTACTA: the binding signal was 0.1967 ± 0.000601 E-score.

For the sequence AGCACCTC, the binding signal came to 0.178 ± 0.00186 E-score.

For the sequence CTACACAC, the binding signal was found to be 0.297 ± 0.0318 E-score.

Take TATCAACA: the binding signal turned out to be 0.288 ± 0.0159 E-score.

For ACACGTTG, the binding signal came out at 0.331 ± 0.0165 E-score.

With CAAACACG, the binding signal is 0.32 ± 0.0109 E-score.

As for CACGGCCG, the binding signal amounted to 0.188 ± 0.00306 E-score.

As to CGTACTCC, the binding signal worked out at 0.221 ± 0.003 E-score.

As to GACCCGAC, the binding signal amounted to 0.193 ± 0.052 E-score.

CAGGTACA: the binding signal stood at 0.187 ± 0.0255 E-score.

As to GGAGTACA, the binding signal turned out to be 0.246 ± 0.013 E-score.
